Experiment [1] is described as follows: compounds binding Alexa647 anti-His antibody – biochemical, small-molecule microarray, 635 nm fluorescence, artefact control for SMM control protein annotation, primary screen (AID 1128).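 Note: score merges feature fluorescence with signal-to-noise for each printed compound spot.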 Particulars: higher = more signal.
The subject of experiment [2] is Human papillomavirus type 1a E7 protein (residues 1-88). Briefly: HPV1a E7 small-molecule binders, primary screen, biochemical, small-molecule microarray, residues 1-88, 635 nm (AID 1129). Particulars: small-molecule microarray binding, fluorescence 635 nm; higher = more signal.
Experiment [3] concerns the target Focal adhesion kinase 1 (Homo sapiens) (UniProt Q05397). Briefly: PTK2 protein binding on printed compound slides – biochemical, small-molecule microarray, 635/667 nm fluorescence, BSA, DTT, primary screen (AID 1130).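 Note: composite of spot emission at 667 nm and signal to noise over triplicate slides.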 Particulars: 635 nm fluorescence, higher = more signal.
The test system of experiment [4] is Fibrinogen (Alexa647-labelled). Nature of the experiment: Alexa647-fibrinogen binding to printed small molecules – biochemical, small-molecule microarray, 635/667 nm fluorescence, artefact control for SMM control-protein annotation, profiling panel (AID 1131).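 Note: z-score merges 667 nm fluorescence with per-spot signal-to-noise over triplicate slides.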 Particulars: fibrinogen-A647 binding fluorescence, higher = more signal.
For experiment [5], the target named is Follistatin (Homo sapiens) (UniProt P19883). Briefly: FST protein binding to printed compounds – biochemical, small-molecule microarray, 635/667 nm fluorescence, primary screen (AID 1132). Particulars: 635 nm fluorescence, higher = more signal.
Follistatin (Homo sapiens), sequence (P19883 whole entry, looked up): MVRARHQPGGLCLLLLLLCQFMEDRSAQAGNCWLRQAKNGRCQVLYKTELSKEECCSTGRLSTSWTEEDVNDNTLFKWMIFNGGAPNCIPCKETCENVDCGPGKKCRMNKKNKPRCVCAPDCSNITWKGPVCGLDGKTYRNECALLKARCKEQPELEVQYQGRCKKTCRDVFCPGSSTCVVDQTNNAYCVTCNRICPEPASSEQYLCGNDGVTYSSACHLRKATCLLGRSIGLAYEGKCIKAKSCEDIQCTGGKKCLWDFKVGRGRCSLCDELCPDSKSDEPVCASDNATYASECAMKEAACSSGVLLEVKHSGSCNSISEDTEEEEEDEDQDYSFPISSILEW
The target in experiment [6] is Fibroblast growth factor 2 (Homo sapiens) (UniProt P09038). Nature of the experiment: basic fibroblast growth factor binding to printed compounds – biochemical, small-molecule microarray, 635/667 nm fluorescence, primary screen (AID 1133). The note with it: FGF2, fluorescence 635/667, higher = more signal.
Fibroblast growth factor 2 (Homo sapiens), sequence (P09038 whole entry, looked up): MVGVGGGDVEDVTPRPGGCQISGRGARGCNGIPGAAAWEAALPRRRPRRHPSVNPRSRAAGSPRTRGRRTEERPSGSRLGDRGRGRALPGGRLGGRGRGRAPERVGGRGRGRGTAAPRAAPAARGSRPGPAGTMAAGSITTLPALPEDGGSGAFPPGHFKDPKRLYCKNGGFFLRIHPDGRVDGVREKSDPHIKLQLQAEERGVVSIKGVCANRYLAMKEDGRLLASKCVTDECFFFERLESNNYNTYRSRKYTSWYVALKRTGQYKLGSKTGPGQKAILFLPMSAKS
A short description of experiment [7]: JC-1 mitochondrial potential readout, lung cancer cells – cell-based, A549, JC-1 fluorescence, basal, 24 h, 100 nL, profiling panel (AID 1138).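 Note: A549 lung adenocarcinoma cells under basal conditions with no added stimulus; test concentration not given here.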 The note with it: higher = more signal.
A further experiment deals with Lefty1. Briefly: Lefty1 protein binding to printed compounds – biochemical, small-molecule microarray, 635/667 nm fluorescence, primary screen (AID 1139). The note with it: fluorescence 635/667, higher = more signal.
Experiment [8] relates to wheat germ agglutinin (Triticum aestivum), Alexa647-labelled. Nature of the experiment: Alexa647-WGA lectin binding to printed small molecules – biochemical, small-molecule microarray, 635/667 nm fluorescence, artefact control for SMM control-protein annotation, profiling panel (AID 1140).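 Note: score merges 667 nm feature emission with signal to noise over triplicate slides.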 Particulars: WGA-A647 binding, 635 nm fluorescence, higher = more signal.
The target in experiment [9] is Luciferin 4-monooxygenase (Photinus pyralis) (UniProt P08659). Nature of the experiment: inhibition of purified Photinus pyralis luciferase – biochemical, luminescence, purified enzyme, 2006 set, primary screen (AID 1141).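 Note: cell-free assay with purified firefly luciferase at 100 ng per well in PBS; test concentration not given here.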 Particulars: purified firefly luciferase, SteadyGlo luminescence, 30 min; higher = more signal, called active from +8 up or from −8 down.
Luciferin 4-monooxygenase (Photinus pyralis), sequence (P08659 whole entry, looked up): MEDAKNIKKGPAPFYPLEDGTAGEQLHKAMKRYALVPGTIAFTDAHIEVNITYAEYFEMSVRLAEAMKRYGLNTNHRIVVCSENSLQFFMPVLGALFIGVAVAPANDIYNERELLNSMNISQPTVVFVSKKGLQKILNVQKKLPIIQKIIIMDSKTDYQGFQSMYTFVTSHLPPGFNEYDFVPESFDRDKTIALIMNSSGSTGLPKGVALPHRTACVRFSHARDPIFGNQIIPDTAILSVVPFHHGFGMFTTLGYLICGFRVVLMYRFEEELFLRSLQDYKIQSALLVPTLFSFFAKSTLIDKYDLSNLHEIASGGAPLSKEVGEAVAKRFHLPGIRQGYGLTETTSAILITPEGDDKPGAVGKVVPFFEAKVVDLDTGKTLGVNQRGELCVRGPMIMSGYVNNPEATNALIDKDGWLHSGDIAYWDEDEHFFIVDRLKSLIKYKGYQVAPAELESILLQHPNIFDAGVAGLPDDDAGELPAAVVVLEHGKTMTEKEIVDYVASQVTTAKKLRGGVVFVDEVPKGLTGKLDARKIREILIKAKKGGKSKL

Active and inactive are the calls of the source.

Focal adhesion kinase 1 (Homo sapiens), sequence (Q05397 whole entry, looked up): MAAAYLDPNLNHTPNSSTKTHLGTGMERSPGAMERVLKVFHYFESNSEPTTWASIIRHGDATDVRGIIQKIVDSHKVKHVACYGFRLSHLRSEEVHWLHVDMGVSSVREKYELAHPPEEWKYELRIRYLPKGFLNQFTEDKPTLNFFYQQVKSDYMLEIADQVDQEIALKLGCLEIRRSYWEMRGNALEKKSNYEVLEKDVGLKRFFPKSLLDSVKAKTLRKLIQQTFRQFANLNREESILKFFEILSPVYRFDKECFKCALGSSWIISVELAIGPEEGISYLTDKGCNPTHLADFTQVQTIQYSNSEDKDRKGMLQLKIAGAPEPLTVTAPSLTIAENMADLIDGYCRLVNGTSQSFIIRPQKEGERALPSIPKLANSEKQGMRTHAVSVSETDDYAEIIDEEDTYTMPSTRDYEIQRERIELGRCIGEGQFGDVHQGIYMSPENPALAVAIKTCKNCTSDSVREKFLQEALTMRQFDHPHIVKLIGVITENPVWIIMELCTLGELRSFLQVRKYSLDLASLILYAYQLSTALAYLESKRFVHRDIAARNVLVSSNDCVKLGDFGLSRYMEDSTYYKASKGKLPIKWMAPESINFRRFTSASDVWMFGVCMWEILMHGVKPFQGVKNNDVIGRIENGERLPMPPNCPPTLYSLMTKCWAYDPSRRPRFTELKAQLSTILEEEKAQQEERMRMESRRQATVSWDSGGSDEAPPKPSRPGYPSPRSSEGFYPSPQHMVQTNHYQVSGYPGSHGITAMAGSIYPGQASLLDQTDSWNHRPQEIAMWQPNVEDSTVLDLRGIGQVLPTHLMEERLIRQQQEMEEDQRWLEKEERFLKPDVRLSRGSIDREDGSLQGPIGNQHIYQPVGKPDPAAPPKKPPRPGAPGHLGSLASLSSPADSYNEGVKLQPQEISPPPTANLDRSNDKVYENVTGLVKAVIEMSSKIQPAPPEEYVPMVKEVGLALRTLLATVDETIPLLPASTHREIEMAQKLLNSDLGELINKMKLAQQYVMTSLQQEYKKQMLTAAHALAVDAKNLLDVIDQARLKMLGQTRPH

Regarding `CCOC(=O)C[C@H]1[C@H](OC(=O)c2cc3ccccc3oc2=O)[C@@H](NC(=O)c2ccccc2)c2cc(OCCCO)ccc2N1C(=O)c1ccccc1`, the composite z-score in [1] came to 0.29; in experiment [2] it was 0.828; in [3] it was 0.138; in experiment [4], 0.37; in [5] it was 0.744; in experiment [6], 1.18. Besides, the composite z-score with Lefty1 turned out to be 0.443; in [8] it was 0.0432. The values for the z-score in experiment [7] and in experiment [9] were -0.816 and 0.713 (inactive), respectively.
`CC(C)(C)OC(=O)COc1cccc(C(=O)CCN2CCOCC2)c1`: the composite z-score in experiment [1] was -0.413; in [2], 0.355; in experiment [3], -0.272; in experiment [4], 0.226; in [5] it was -0.35; in experiment [6], -0.284. In addition, the figures for the composite z-score (in the experiment on Lefty1; in experiment [8]) were -0.57 and -0.0945, respectively. In addition, the z-score in experiment [7] is 0.583; in experiment [9] it was -2.13 (inactive).
As for `CCN(CC)c1ccc(N2CC=CC34O[C@@H]5/C=C\CCCOC(=O)C5[C@H]3C(=O)N(C(C)CO)[C@@H]4C2=O)cc1` (stereo not given in full), the composite z-score in [1] was -0.556; in experiment [2], -0.107; in experiment [3], -0.294; in experiment [4], -0.158; in experiment [5], 0.077; in experiment [6] it was 0.305. Also, the composite z-score in the experiment on Lefty1 was -0.0464; in experiment [8], -0.0344. The figures for the z-score in [7] and in experiment [9] were 1.18 and -1.38 (inactive), respectively.
Turning to `CO[C@H]1O[C@H](CO)[C@@H](OC(=O)Nc2ccccc2)[C@H](OC(=O)c2cc3ccccc3[nH]2)[C@H]1OC(=O)c1cc2ccccc2[nH]1`, the composite z-score in experiment [1] was 0.568; in experiment [2], 0.181; in experiment [3], 0.353; in [4], 0.475; in [5], 1.13; in experiment [6], 1.61. In addition, the composite z-score was 0.532 in the experiment on Lefty1 and 0.562 in experiment [8]. Besides, the results for the z-score in experiment [7] and in experiment [9] were 0.132 and -0.378 (inactive), respectively.
Turning to `Cc1ccc(C(C)CC(O)C2C=CC3C(=O)N(c4ccccc4)C(=O)C3N2Nc2ccccc2)o1` (stereo not given), the composite z-score was 0.943 in experiment [1]; 1.28 in experiment [2]; 0.908 in experiment [3]; 0.821 in experiment [4]; 1.03 in [5]; -0.0968 in experiment [6]. In addition, the composite z-score with Lefty1 is -0.0661; in experiment [8] it was 0.982. The z-score in [7] is -0.592; in experiment [9], -1.22 (inactive).
As for `C=CCNC(=O)[C@@H]1[C@H]2C(=O)O[C@H](c3ccccc3)[C@H](c3ccccc3)N2[C@H](c2ccc(OCCO)cc2)[C@@]12C(=O)N(C(=O)OCCOC)c1ccc(C#Cc3ccc(OC)cc3)cc12`, the composite z-score in experiment [1] is 0.81; in experiment [2], 1.16; in [3] it was 0.066; in experiment [4] it was 0.785; in experiment [5], 1.27; in experiment [6] it was 0.93. For the same compound, the values for the composite z-score (with Lefty1; in experiment [8]) were 0.901 and 0.939, respectively. Besides, the z-score was -1.41 in experiment [7] and -0.728 (inactive) in [9].
On to `CC1CC/C=C\[C@H]2OC34C=CCN(Cc5ccccc5)C(=O)[C@H]3N(C(CO)C(C)C)C(=O)[C@@H]4C2C(=O)O1` (stereo not given in full), for which the composite z-score in experiment [1] is -0.696; in experiment [2], -1.03; in experiment [3], -0.475; in experiment [4], -0.798; in [5] it was -0.528; in experiment [6], -0.81. Besides, the values for the composite z-score (with Lefty1; in experiment [8]) were -0.722 and 0.389, respectively. Further, the z-score is 1.32 in [7] and -1.15 (inactive) in experiment [9].
With `C=CCOC(=O)[C@@H]1[C@H]2C(=O)O[C@H](c3ccccc3)[C@H](c3ccccc3)N2[C@H](c2ccc(OCCOC(=O)[C@@H]3C[C@@H]4C(=O)N[C@@H](CCCC[N+](C)(C)C)C(=O)N4[C@@H]3c3ccc(O)cc3)cc2)[C@@]12C(=O)Nc1ccc(I)cc12`, the composite z-score in experiment [1] is 2.68; in experiment [2] it was 1.15; in experiment [3], 0.67; in experiment [4], 0.412; in experiment [5], 1.12; in experiment [6], 1.24. For the same compound, the composite z-score in the experiment on Lefty1 worked out at 1.08; in experiment [8], 0.216. The z-score is -1.76 in [7] and -2.38 (inactive) in experiment [9].
With `Cc1ccc(S[C@]2(C(=O)NCc3ccccc3)CC(=O)N(C3CCCCC3)[C@@H]2c2ccc(CO)cc2I)cc1`, the composite z-score in [1] was found to be 0.731; in experiment [2], 0.872; in experiment [3] it was 0.25; in [4], 0.773; in experiment [5], 0.382; in experiment [6], 0.904. For the same compound, the composite z-score is -0.0294 with Lefty1 and 0.68 in experiment [8]. The z-score in [7] is 1.3; in experiment [9], -0.421 (inactive).
With `COC(=O)[C@@]1(Cc2ccc(OC)cc2)[C@H]2c3cc(C(=O)N4CCCC4)n(CCc4c[nH]c5ccc(O)cc45)c3C[C@H]2CN1C(=O)c1ccccc1`, the composite z-score was found to be 0.256 in experiment [1]; 1.23 in experiment [2]; 0.594 in experiment [3]; 0.948 in experiment [4]; 1.16 in experiment [5]; 0.0628 in experiment [6]. In addition, the composite z-score was found to be 0.111 in the experiment on Lefty1 and 0.92 in experiment [8]. In addition, the figures for the z-score in experiment [7] and in experiment [9] were 0.623 and -1.31 (inactive), respectively.
With `CCOC(=O)C[C@H]1[C@H](OC(=O)Cc2ccc3c(c2)OCO3)[C@@H](NC(=O)c2ccc3ccccc3n2)c2cc(OCCCO)ccc2N1C(=O)c1ccccc1`, the composite z-score was -0.0867 in [1]; 0.381 in experiment [2]; -0.0076 in experiment [3]; 0.364 in experiment [4]; 0.803 in experiment [5]; 0.902 in [6]. In addition, the composite z-score in the experiment on Lefty1 worked out at 0.755; in experiment [8] it was 0.326. For the same compound, the z-score in experiment [7] is 2.23; in experiment [9], -0.992 (inactive).
As to `C[N+](C)(C)CCCC[C@@H]1NC(=O)[C@@H]2C[C@H](C(=O)NCCCCCCN)[C@H](c3cccc(OCCO)c3)N2C1=O`, the composite z-score worked out at 3.26 in experiment [1]; 1.16 in experiment [2]; 0.866 in experiment [3]; 0.841 in [4]; 0.976 in experiment [5]; 0.5 in experiment [6]. Also, the composite z-score in the experiment with Lefty1 came to 1.16; in experiment [8], 1.11. Besides, the z-score in experiment [7] was 0.197; in [9] it was -0.583 (inactive).
For the compound `CC(C)C[C@@H]1NC(=O)[C@@H]2C[C@H](C(=O)NCCCCCCN)[C@H](c3cccc(OCCO)c3)N2C1=O`, the composite z-score in experiment [1] turned out to be 2.25; in experiment [2], 1.11; in experiment [3] it was 0.344; in [4] it was 0.662; in experiment [5], 1.32; in [6] it was 0.548. Further, the composite z-score with Lefty1 came out at 1.51; in experiment [8] it was 1.1. In addition, the z-score in experiment [7] was -0.645; in experiment [9] it was 0.459 (inactive).
